In PubChem BioAssay (NCI):
This is part of a sample that, as a whole, favours compounds with a hit. Of some 83,000 tested, about 20% had one in any assay.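 Step 1: grow cells in 96-well plates. Step 2: add test compound at a single concentration. Step 3: incubate 48 h. Step 4: record percent growth.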 A number with no mark means an inactive call. Activity calls are given as the source filed them. How the source made its calls: active means growth percent below 10; inactive means the rest.

Tests used:
Experiment in all cases: NCI-60 one-dose screen, 48 h (100 = growth as untreated, 0 = no growth, -100 = all killed)
Details in all cases: 10 µM unless noted
HCT-15 colon = system: HCT-15 colon
HT29 colon = system: HT29 colon
SNB-75 CNS = system: SNB-75 CNS
SNB-19 CNS = system: SNB-19 CNS
U251 CNS = system: U251 CNS
PC-3 prostate = system: PC-3 prostate
SK-MEL-5 melanoma = system: SK-MEL-5 melanoma
UACC-62 melanoma = system: UACC-62 melanoma
LOX IMVI melanoma = system: LOX IMVI melanoma
SK-MEL-28 melanoma = system: SK-MEL-28 melanoma

Compound | growth (HCT-15 colon) | growth (HT29 colon) | growth (SNB-75 CNS) | growth (SNB-19 CNS) | growth (U251 CNS) | growth (PC-3 prostate) | growth (SK-MEL-5 melanoma) | growth (UACC-62 melanoma) | growth (LOX IMVI melanoma) | growth (SK-MEL-28 melanoma)
COc1cc(NC(=O)Nc2cnc(Nc3ccc(N4CCOCC4)cc3)nc2Oc2ccc(C(F)(F)F)cc2)cc(OC)c1 | 103% | 95.5% | 84.4% | 99.5% | 97.3% | 93.3% | 101% | 105% | 95.6% | 116%
Cc1cc(C)c2nc(Nc3nc(C)c(C)c(=O)[nH]3)nc(C)c2c1 | 7.23% (active) | 9.28% (active) | 51.3% | 22% | 16.7% | 20.9% | 2.14% (active) | -37.7% (active) | 6.29% (active) | 3.48% (active)
Cc1cnc(-c2ccc(-c3ccc(NC(=O)Nc4c(F)cc(F)cc4F)cc3F)c3c2C(=O)NC3)[nH]1 | 49.4% | 27% | 17.3% | 41.9% | 8.19% (active) | 39.7% | 38.5% | 0.806% (active) | 32.9% | 39.1%
CC(C)(C)c1ccc(O)c(Cc2cc(C(C)(C)C)ccc2O)c1 | 101% | 98.7% | 89.2% | 101% | 90.2% | 12.5% | 99% | 87.8% | 99.1% | 104%
CCOC(=O)c1c(C(F)(F)F)n([O-])c2ccc(Cl)cc2[n+]1=O | -60.2% (active) | -43.2% (active) | -52.2% (active) | 32.4% | -87.7% (active) | -85.7% (active) | -93.2% (active) | -18.1% (active) | -86.8% (active) | -32.8% (active)
O=C1c2ccccc2C(=O)c2c1oc1c2c(=O)[nH]c2ccccc21 | 44.7% | 103% | 113% | 104% | 79% | 65.5% | 79.7% | 88.7% | 56.1% | 112%
O=C(N/N=C/C[C@@H]1[C@@H](/C=C/[C@@H](O)COc2cccc(Cl)c2)[C@H](O)C[C@@H]1O)c1ccncc1 | 99.3% | 71.1% | 90.5% | 98.1% | 92.9% | 91% | 96.6% | 92.9% | 94.3% | 103%
NS(=O)(=O)c1ccc(-n2nc(-c3ccccc3)ccc2=O)cc1 | 108% | 112% | 114% | 101% | 99.2% | 96.2% | 109% | 89.6% | 104% | 104%
CNCc1cccc2c1OCCOCCOCCN(CCN1CCOCC1)S(=O)(=O)c1ccc(cc1)-c1cnc(N)c(n1)C(=O)N2 | 74.8% | 24.5% | 16.7% | 76.3% | 53.8% | 50.1% | 76.6% | 73% | 28.4% | 76.3%
CC(C)C[C@H](C(=O)O)N(C)C(=O)[C@@H]1CCCN1C(=O)[C@H](C)OC(=O)[C@H](CCC(N)=O)NC(=O)[C@@H]1CCC(=O)N1 | 95.9% | 104% | 84.3% | 102% | -37% (active) | 96.6% | 95.6% | 102% | 104% | 103%
CC(=O)ON1CCCC(P(=O)(OCOC(=O)C(C)(C)C)OCOC(=O)C(C)(C)C)C1=O (stereo not given) | 3.57% (active) | -4.49% (active) | 25.4% | -7.66% (active) | -8.95% (active) | 17.7% | -55.7% (active) | -64.7% (active) | 9.18% (active) | -46.9% (active)
CCN(CC)c1ccc2c(c1)Oc1nc(N)c(C#N)c(N)c1C2Sc1ccc(OC)cc1 (stereo not given) | 2.89% (active) | -61.6% (active) | -10% (active) | 20.9% | -36.4% (active) | 1.15% (active) | 1.93% (active) | -16.9% (active) | -63.6% (active) | 29.3%
COc1cc(/C=C/C(=O)c2cccs2)ccc1OCc1ccc(Cl)nc1 | 62.5% | 97.3% | 119% | 66.6% | 35.3% | 69% | 87.2% | 71.3% | 27.2% | 92%
CC(=O)c1ccc(NC(=O)CSc2nnc(-c3cc(-c4ccc(C)cc4)nc4ccccc34)o2)cc1 | 56.7% | 68.2% | 62.1% | 43.2% | -59.8% (active) | 53.4% | 68.7% | 90.7% | 31.9% | 99.3%
CC(=O)O[C@@H]1C[C@]2(C)[C@H]3[C@H](O)C[C@@H]4C5=CC(C)(C)CC[C@]5(C)CC[C@@]4(C)[C@]3(C)CC[C@H]2C(C)(C)[C@H]1O | 100% | 97.8% | 91.6% | 104% | 97.6% | 84.9% | 114% | 97.4% | 98.7% | 106%
COc1ccc(/C=C/C(=O)c2ccc(NC(=O)CSc3nnc(-c4ccc(OC)c(OC)c4)n3-c3ccccc3)cc2)cc1 | 4.42% (active) | 43.7% | 63.3% | 60.5% | -9.68% (active) | 53.1% | 73.4% | 68.4% | -87.5% (active) | 95.8%
CCCCOc1nc2ccc(C)cc2cc1/C=C/C(=O)/C=C/c1ccc2c(c1)OCO2 | 97.8% | 63.6% | 97.1% | 92.9% | 48.4% | 72.4% | 77.6% | 75.6% | 77.3% | 109%
COc1cc2c(cc1OCCCOc1cc3c(cc1OC)C(=O)N1CC(F)(F)C[C@H]1C=N3)N=C[C@@H]1CC(F)(F)CN1C2=O | 94.4% | 11.8% | -8.01% (active) | 24.3% | 18% | 3.21% (active) | -77.3% (active) | -71.2% (active) | 16% | -1.8% (active)
CCN1CCN(c2ccc(NC(=O)Nc3nc4ccc(-c5ccccc5OC)cc4s3)cc2)CC1 | -83.2% (active) | -92% (active) | -19.8% (active) | -82.8% (active) | -87% (active) | -83.8% (active) | -98.8% (active) | -85.3% (active) | -86.4% (active) | -79.3% (active)
COc1cc([C@H](C)c2ccc3ccccc3c2)cc(OC)c1OC | 21.7% | 8.72% (active) | 0.258% (active) | 32.7% | 19.6% | 30.5% | 18.1% | 32.5% | 48.6% | 61.8%
COc1ccc2[nH]c(-c3ccccc3)c(C=C(C#N)C#N)c2c1 | 36.3% | 17.2% | -5.72% (active) | 73.2% | 35.2% | 13.2% | 8.94% (active) | 22.1% | 42.6% | 44%
C=CCn1c(SCC(=O)Nc2ccc(C(=O)/C=C/c3cc(OC)c(OC)c(OC)c3)cc2)nnc1-c1ccc(Cl)cc1 | -1.47% (active) | -43.1% (active) | 20.1% | 35.2% | -3.31% (active) | 28.3% | 9.64% (active) | 22.1% | -22.4% (active) | 59%
CC(C)(C)c1nc2c(s1)c1nc(N)ncc1c1ccc(NS(=O)(=O)c3c(F)cccc3F)c(F)c12 | 42.7% | 10.8% | 57.4% | 105% | 73% | 51.9% | 36.1% | -2.66% (active) | 20.5% | 4.5% (active)
COc1cc(-c2nn(-c3ccc(Br)cc3)cc2CO)ccc1O | 87.4% | 88.8% | 87.7% | 94% | 95.2% | 75% | 94.1% | 78.9% | 86.5% | 110%
CCCCn1c(=O)c(/C=C/C(=O)/C=C/c2cc3ccccc3n(CCCC)c2=O)cc2ccccc21 | 1.62% (active) | -88.9% (active) | 48.8% | 16.2% | -48.3% (active) | 1.47% (active) | -74.5% (active) | -43.8% (active) | -80.3% (active) | -8.48% (active)
